Reference: PubChem BioAssay AID748 (Sanford-Burnham Center for Chemical Genomics, 2007)
The campaign covered roughly 96,000 compounds. About 100 (0.1%) were called active. What follows is part of a selection rich in actives, with near analogues and random picks from the rest. Entries with a potency or affinity are not part of this list. A number with no mark means an inactive call.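 The calls were made as follows: active = displacement above 50% at 20 µM plus a fluorescence interference ratio under 1.5; inactive = the rest.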

These compounds were tested against Bcl-2-like protein 10 (Homo sapiens) (UniProt Q9HD36) (assay: Bcl-B/TR3 peptide binding disruption – biochemical, fluorescence polarization, FITC-TR3 peptide, selectivity assay for Bfl-1 inhibitor project, primary screen (AID 748;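 also: plate controls were wells without compound for no effect and wells lacking Bcl-B protein for full effect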)). Conditions: FP displacement of FITC-TR3 peptide from Bcl-B; at 20 µM; hits give high values.
In the case of Nc1nonc1OCCc1ccccc1, the displacement is reported as 2.7%.
In the case of Cc1cc(C)n(-c2ccc(C(=O)Nc3ccc4c(c3)OCO4)cc2)n1, the displacement is reported as -4.8%.
CCc1c(C)nc2[nH]nc(-c3ccccc3)n2c1=O showed a displacement of 3.2%.
In the case of C=CCN1C(=O)/C(=C2/Sc3ccccc3N2C)SC1=Nc1ccccc1C, the displacement is reported as -13%.
For Cc1cc(C)nc(/N=C(\N)C2=C(O)CC(C)(C)CC2=O)n1, the displacement was -12.3%.
With O=C(Nc1ccc2c(c1)OCO2)c1cnn2c(C(F)(F)F)cc(-c3ccco3)nc12 the displacement was 10.1%.
In the case of Cc1ccc(S(=O)(=O)Cc2ccc(C(=O)N3CCCCCC3)o2)cc1, the displacement is reported as 21.6%.
With COc1ccc(Cn2c(C)ccc2C)cc1 the displacement was -31.6%.
Compound CC1(C)OC(=O)C(=CNn2cnc3ccccc3c2=O)C(=O)O1 has a displacement of -2.6%.
In the case of COc1ccccc1-c1nnc2sc(COc3ccccc3)nn12, the displacement is reported as 0.4%.
O=C1CCC2(C(=O)O)Sc3ccccc3N12 (stereo unspecified) was tested, and the displacement was -5.3%.
Cc1ccc(S(=O)(=O)NCCC(=O)NC2CCCC2)cc1 gave a displacement of 2%.
Work on COc1ccc(CNC(=O)c2noc3c2CCCC3)cc1 yielded a displacement of -8.9%.
CCCCNC(=O)C1C2C=CC3(CN(Cc4ccc(C)cc4)C(=O)C13)O2 (stereo unspecified) gave a displacement of 2.1%.
Work on COc1ccc(OCCCC(=O)NC(C)c2ccccc2)cc1 (stereo unspecified) yielded a displacement of 3.5%.
COc1ccc(OCC(=O)N/N=C/c2ccc(O[C@@H]3O[C@H](CO)[C@@H](O)[C@H](O)[C@H]3O)cc2)cc1 was tested, and the displacement was -3.2%.
Compound Cc1cc(=O)oc2ccc(OCC(=O)N3CCC(C)CC3)cc12 has a displacement of -6.2%.
Work on COc1ccc(N2Cc3cccc(C(=O)N4CCN(C(=O)c5ccco5)CC4)c3C2=O)cc1 yielded a displacement of 36.1%.
In the case of CCn1c(SCC(=O)Nc2ccc(NC(C)=O)cc2)nnc1C1CC1, the displacement is reported as -2.2%.
Nc1cc(N)nc(SCC(=O)c2ccccc2)n1 gave a displacement of -7.4%.
Cc1ccc(S(=O)(=O)Cc2ccc(C(=O)N3CCCC3)o2)cc1 was tested, and the displacement was -6.7%.
NC(=S)N/N=C/c1ccc(-c2cccc([N+](=O)[O-])c2)o1 was tested, and the displacement was -3.1%.
c1coc(-c2nc(-c3ccco3)c(-c3ccco3)nc2-c2ccco2)c1 was tested, and the displacement was 43.1%.
CCn1c(SCC(=O)c2ccc(O)c(O)c2)nnc1-c1ccccc1 gave a displacement of 15.8%.
In the case of Cc1cc(C)cc(NC(=O)Cn2cc3c(n2)CCCCC3)c1, the displacement is reported as 2.8%.
COc1ccc(S(=O)(=O)Cc2ccc(C(=O)N3CCc4ccccc4C3)o2)cc1 was tested, and the displacement was 9.8%.
Compound CCn1c(Cn2nnc(-c3ccccc3)n2)nnc1SCC(=O)Nc1ccc(N(C)C)cc1 has a displacement of 4.2%.
With Cc1ccc(S(=O)(=O)CCC(=O)OCC(=O)Nc2ncc(Cl)cc2Cl)cc1 the displacement was 24.5%.
Cc1ccccc1C1CC(=O)NC2=C1C(=O)CCC2 (stereo unspecified) was tested, and the displacement was -1.2%.
With Oc1ccc(-c2cn3c(n2)SCC3)cc1 the displacement was -4.3%.
In the case of Cc1ccc(C(C(=O)NCc2ccco2)N(C(=O)Cn2nnc3ccccc32)c2ccccc2)o1 (stereo unspecified), the displacement is reported as 2.5%.
For COc1ccccc1-n1c(C)nc2cc(C(=O)O)ccc21, the displacement was -9.1%.
COc1ccc(CNC(=O)COC(=O)c2cc(-c3ccco3)nc3ccccc23)cc1 gave a displacement of 42.9%.
O=C(O)C1Nc2c(C(=O)N3CCOCC3)cccc2C2C=CCC12 (stereo unspecified) was tested, and the displacement was 28.7%.
Cc1ccc(CNC(=O)CCn2nc(-c3ccc(Cl)cc3)ccc2=O)cc1 showed a displacement of -8.8%.
Cc1cc(C)n(C(=O)CCN2C(=O)c3ccccc3C2=O)n1 was tested, and the displacement was -3.1%.
In the case of Cn1c(C(C#N)C(=O)c2sc3ccccc3c2Cl)nc2ccccc21 (stereo unspecified), the displacement is reported as -2.9%.
Cc1cccc(-n2nnc(C(=O)NCc3ccc4c(c3)OCO4)c2N)c1 was tested, and the displacement was -4.7%.
In the case of COc1ccc(Nc2nc(N3CCCCC3)c3ccccc3n2)cc1, the displacement is reported as 6.9%.
c1coc(-c2nnc3sc(-c4cccs4)nn23)c1 was tested, and the displacement was 4.7%.
Compound CC(C)Nc1nnc(SCC(=O)Nc2ccc(F)cc2)s1 has a displacement of 1.5%.
COc1ccc2nc(SCC(=O)/C(C#N)=C(\C)N)[nH]c2c1 showed a displacement of -14.3%.
O=C(O)Cn1nc2ccccc2n1 was tested, and the displacement was 3.4%.
CC(C)C1Nc2ccc(S(N)(=O)=O)cc2C2C=CCC21 (stereo unspecified) showed a displacement of 25.6%.
Work on COc1cc(C2CC(=O)NC3=C2C(=O)CC(C)(C)C3)cc(OC)c1O (stereo unspecified) yielded a displacement of -3.3%.
Cc1csc(NC(=O)CSc2nnc(Cn3c(=O)sc4ccccc43)n2-c2ccccc2)n1 showed a displacement of -8.5%.
CC(=O)N1N=C(c2ccc3nccnc3c2)CC1c1ccccc1 (stereo unspecified) showed a displacement of 6%.
Cc1cc(=O)n2c3c(cccc13)CCC2 showed a displacement of -9.7%.
In the case of O=C(Nc1ccc(N2CCN(c3ccc(O)cc3)CC2)cc1)Oc1ccccc1, the displacement is reported as -11.2%.
CCc1nnc(NC(=O)c2cnccn2)s1 gave a displacement of -1%.
For COc1ccc2c(c1)c(=O)oc1cc(OCC(=O)N3CCCC(C)C3)ccc12 (stereo unspecified), the displacement was 31.5%.
O=C(COC(=O)CCCN1C(=O)c2ccccc2C1=O)Nc1ncc(Cl)cc1Cl showed a displacement of 43.6%.
O=C(COC(=O)C12CC3CC(CC(C3)C1)C2)Nc1ncc(Cl)cc1Cl showed a displacement of 31.8%.
Work on Cc1cc(N)ccc1-n1c(C)ccc1C yielded a displacement of -6.6%.
Work on Cc1ccc(NC(=O)CCc2ccc(S(=O)(=O)N3CCOCC3)cc2)c(C)c1 yielded a displacement of 13.6%.
For Cc1ccc(C=C2C(=O)c3ccccc3C2=O)s1, the displacement was 4.7%.
Work on Clc1ccc(-c2nc3ccccc3n2OCc2ccccc2)cc1 yielded a displacement of -9%.
Work on N#CCCN1CCN(CCC#N)CC1 yielded a displacement of -1.9%.
Work on O=C(c1ccc(=O)oc1)N1CCOCC1 yielded a displacement of -16.5%.
O=C(c1ccc(N2CCNCC2)cc1)c1cccnc1 was tested, and the displacement was -3.4%.
For COC(=O)c1ccccc1OCC(=O)NC1CCCCC1, the displacement was -0.5%.
In the case of COc1ccc(C2=Nn3c(nnc3-c3ccco3)SC2)cc1, the displacement is reported as 0.6%.
Work on O=C1CCCC2=C1C(c1ccco1)Nc1ccc(C(=O)c3ccccc3)cc1N2 (stereo unspecified) yielded a displacement of 22.2%.
Work on CCC(C)(C)n1nnnc1C(c1ccc2ncccc2c1)N1CCN(c2nc3ccccc3s2)CC1 (stereo unspecified) yielded a displacement of -13.1%.
Compound CCOC(=O)C1CCCN(C/C(O)=C(\C#N)c2nc(-c3ccc(Cl)cc3)cs2)C1 (stereo unspecified) has a displacement of 0%.
For CCCn1c(CN2CCN(C(=O)c3ccco3)CC2)nc2c1c(=O)n(C)c(=O)n2C, the displacement was -3.6%.
Cc1c(C(=O)OCC2CCCO2)[nH]c2c1C(=O)CC(c1ccc(N(C)C)cc1)C2 (stereo unspecified) was tested, and the displacement was -1.6%.
COc1cccc(NC(=O)C(NC2CCCC2)c2ccccc2)c1 (stereo unspecified) gave a displacement of 2.1%.
CC(C)OC(=O)C(NC(=O)c1ccccc1)=C1CCCCC1 showed a displacement of -12.9%.
In the case of CC(C)c1nnc(NC(=O)CCN2C(=O)c3ccccc3C2=O)s1, the displacement is reported as -5.9%.
With Cc1cc(C)cc(OCC(=O)OCC(=O)Nc2ccc(Cl)cn2)c1 the displacement was -13.6%.
CN1CCN(c2ccc(NC(=O)Cc3ccccc3)cc2)CC1 was tested, and the displacement was -5.5%.
O=C(OC1CCCCC1)c1ccc(NC(=O)C2CCCCC2)cc1 was tested, and the displacement was 6.4%.
In the case of O=C(NCc1ccccc1)c1ccc2nc(-c3ccco3)c(-c3ccco3)nc2c1, the displacement is reported as 29.5%.
For COc1ccc(Cl)cc1C(=O)Nn1c(C)nc2ccccc2c1=O, the displacement was -6.8%.
In the case of O=C(CN1C(=O)C2CCCCC2C1=O)Nc1nc(-c2ccccn2)cs1 (stereo unspecified), the displacement is reported as -3.3%.
CCc1nnc(NC(=O)C(=O)NCCOC(=O)c2ccccc2Cl)s1 was tested, and the displacement was -14.4%.
With O=C(CSc1ncccc1-c1nc2ccccc2[nH]1)N1CCN(c2ccccc2F)CC1 the displacement was -0.6%.
Work on O=C(O)CCCNc1cc(N2CCC3(CC2)OCCO3)c2noc3c2c1C(=O)c1ccccc1-3 yielded a displacement of 33.8%.
Compound Cn1c(=O)[nH]c(=O)c2c1nc(Br)n2Cc1ccccc1Cl has a displacement of -0.4%.
For COc1ccc(C2C(=O)N(C3CCCCC3)CC(=O)N2Cc2ccco2)cc1 (stereo unspecified), the displacement was -8.2%.
Compound Cc1ccc(C)c(NC(=O)C2C(c3ccccc3)C2(Cl)Cl)c1 (stereo unspecified) has a displacement of -7.6%.
CCOCCCNC(=O)C1CCN(C(=O)N(C)C)CC1 gave a displacement of 3.4%.
In the case of Cc1cc(=S)cc(C)n1CCCn1ccnc1, the displacement is reported as -6.1%.
With CC(=O)c1c(COC(=O)c2ccco2)nc2ccccc2[n+]1[O-] the displacement was 68.3% (active).
COc1ccccc1NC(=O)CNC(=O)c1ccc(F)cc1 was tested, and the displacement was -4.7%.
For O=C1CC(=O)C(n2cncn2)C(c2c(F)cccc2Cl)C1 (stereo unspecified), the displacement was 1.3%.
With c1ccc2cc(CN3CCOCC3)ccc2c1 the displacement was -1.4%.
CCOC(=O)c1c(COC(=O)c2ccco2)nc2ccccc2[n+]1[O-] was tested, and the displacement was -4.9%.
Cc1nc(SCC(=O)NCc2ccco2)[nH]c(=O)c1C showed a displacement of -5.3%.
Work on Cc1ccc(C)n1-c1ccc(C(=O)O)cc1 yielded a displacement of 42.6%.
In the case of COC(=O)Nc1c(C)nn(Cc2ccccc2C)c1C, the displacement is reported as -0.7%.
Work on Cc1nn(Cc2cccc(C(=O)Nc3ccn(Cc4ccccc4)n3)c2)c(C)c1[N+](=O)[O-] yielded a displacement of 3.7%.
O=C(NCCCc1ccccc1)C1CCN(c2nnc(-n3cccc3)s2)CC1 was tested, and the displacement was 6.7%.
With CCOC(=O)c1[nH]c2c(c1C)C(=O)CC(c1ccco1)C2 (stereo unspecified) the displacement was 10.9%.
For CCSc1nnc(NC(=O)c2cnccn2)s1, the displacement was 58.3% (active).
